Hits are enriched below; roughly 8.5% of the tested compounds scored in any of these assays.
Sfp inh: blocks B. subtilis Sfp PPTase activity; Q9F4F7; Biochemical Sfp PPTase activity, qHTS; Potency, µM, usual class: inhibitors; hit rate 3.5% among 310,000;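 further: the enzyme is Sfp with the accession as filed and its product quenches rhodamine fluorescence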
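Sfp 15 nM + cpd, 15 min RT; start w/ rhodamine-CoA 5 uM, BHQ-2-YbbR 12.5 uM (final); 50 mM Hepes pH 7.6, 10 mM MgCl2, 0.01% NP-40, 0.01% BSA; read 525/598 nm at 0 and 30 min.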
NPSR antagonist: blocks cAMP signaling of the human neuropeptide S receptor. hit rate 1% among 220,000. CHO-NPSR cells, cAMP TR-FRET, antagonist mode. Potency, µM (titrated, usually from 38.3 µM), usual class: inhibitors; further: nearly all actives have a fitted effect of over 50% in size
GoLoco inh red: blocks human Gai1 binding to RGS12 GoLoco peptide, red readout. Gai1:RGS12 GoLoco peptide FP, rhodamine, 10 min. AID 880. Potency, µM (highest dose often 61.6 µM), actives largely listed as inhibitors. hit rate 0.44% among 230,000; active means well fitted inhibition curve with a large enough effect, not every such curve was filed as active; inactive means no such curve, though single readings can be large or run the other way; further: nearly all actives have a fitted effect of over 30% in size
Coupling enz: inhibits coupling enzyme system, counter-screen for aldolase hits; coupling enzyme system counterscreen, AmpLite Red fluorescence; activity change, negative = inhibition, % at 58.2 µM, hits read low; AID 2472; hit rate 0.67% among 290,000; in the data active means activity change below about -30%
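Counterscreen lacking aldolase: glyceraldehyde-3-phosphate coupling-enzyme reagent preincubated 10 min at RT with compound (at 57.5 uM final), then substrate/coupling system with AmpLite Red added; fluorescence read at 525/598 nm after 20 min RT.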
ALDH1A1 inh: blocks purified human ALDH1A1 activity; hit rate 7.3% among 220,000; AID 1030; Purified ALDH1A1, NADH fluorescence, propionaldehyde substrate; P00352; Potency, µM (top dose mostly 75.3 µM), most hits filed as inhibitors; active means well fitted inhibition curve with a large enough effect, not every such curve was filed as active; inconclusive means small, poorly fitted or top-dose-only effect, or another doubt; inactive means no such curve, though single readings can be large or run the other way
JMJD2E inh: inhibitors of human JMJD2E histone demethylase. Potency, µM (top dose mostly 57.1 µM), most hits filed as inhibitors. JMJD2E catalytic domain, FDH-coupled NADH fluorescence (FDH is formaldehyde dehydrogenase). hit rate 1.6% among 230,000. AID 2147. B2RXH2; active means well fitted inhibition curve with a large enough effect, not every such curve was filed as active; inconclusive means small, poorly fitted or top-dose-only effect, or another doubt; inactive means no such curve, though single readings can be large or run the other way; further: nearly all actives have a fitted effect of over 50% in size
Target sequence (B2RXH2 1-337 limits assumed): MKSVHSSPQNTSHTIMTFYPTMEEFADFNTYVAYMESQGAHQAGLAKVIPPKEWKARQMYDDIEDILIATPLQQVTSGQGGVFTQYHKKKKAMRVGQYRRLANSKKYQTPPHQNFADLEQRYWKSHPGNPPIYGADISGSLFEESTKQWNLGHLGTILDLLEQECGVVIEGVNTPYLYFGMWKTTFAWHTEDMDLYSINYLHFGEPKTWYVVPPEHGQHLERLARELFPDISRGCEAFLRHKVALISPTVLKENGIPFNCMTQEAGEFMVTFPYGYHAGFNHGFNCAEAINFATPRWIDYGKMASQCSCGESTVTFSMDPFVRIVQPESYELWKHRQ
A number is an active result; 0 = inactive; ? = inconclusive; - = no result given; [ ] = another dose, or the depositor's remark. Unless noted, the call rests on the fitted dose curve; in most records, active means well fitted curve in the direction sought with a large enough effect; inconclusive means small, poorly fitted or top-dose-only effect, or another doubt; inactive means no such curve, though single readings can be large; an effect the other way counts as inactive or inconclusive.

SMILES	Sfp inh	NPSR antagonist	GoLoco inh red	Coupling enz	ALDH1A1 inh	JMJD2E inh
Cc1ccc(-c2nnn(CC(=O)NCCC3=CCCCC3)n2)cc1	0	0	0	0	28µM	0
Oc1ccc(Nc2nc3ccccc3nc2Nc2ccc(O)cc2)cc1	0	10µM	2.5µM	0	?	0
N#Cc1c2ccc(OCC(N)=O)cc2n2ccccc12	0	0	0	-37	?	?
Cc1ccc(N(CCC(=O)Nc2nnc(C3CC3)s2)S(=O)(=O)c2ccccc2)cc1	0	0	0	0	0	0
O=C(O)CC(c1ccc(F)cc1F)N1Cc2ccccc2C1=O (configuration not stated)	0	-	-	0	-	-
Cc1sccc1C1C(C#N)=C(N)SC(N)=C1C#N	18µM	0	0	0	10µM	0
CC(=O)C(C(C)=O)c1c(Cl)c(O)c(O)c2c(C(=O)c3ccccc3)coc12	6.3µM	0	0	0	0	16µM
C[C@@H](Oc1ccccc1)c1nnn(Cc2ccccc2)c1-c1c([C@@H](C)Oc2ccccc2)nnn1Cc1ccccc1	0	0	0	0	-	0
CN(Cc1ccco1)C(=O)c1c[nH]c2ccc(S(=O)(=O)Nc3ccc4c(c3)OCCO4)cc2c1=O	0	0	0	0	22µM	0
Cc1ccc(NC(=O)CC2SC3=NCCN3C2=O)cc1 (configuration not stated)	71µM	?	0	0	3.5µM	0
Cc1cc(C)c2cc(CN(CCO)C(c3nnnn3Cc3ccc(F)cc3)C(C)C)c(=O)[nH]c2c1 (configuration not stated)	0	0	0	0	12.6µM	?
CCOc1ccc(NC(=S)NNc2ccnc3cc(Cl)ccc23)cc1	20µM	0	0	0	3.2µM	0
CCC/C=C1/CCCOC(C(=O)NCc2ccc(C)o2)(C(F)(F)F)C1 (configuration not stated)	56.2µM	-	-	0	-	-
CC(C)Nc1nc(C#N)nc(Nc2ccccc2)n1	-	-	-	0	-	-
C=CCc1cc(OC)ccc1OCCN1CC(C)OC(C)C1 (configuration not stated)	56.2µM	-	-	0	-	-
O=[N+]([O-])C1=CC=C2C(=NC3(CCCCC3)N2O)C1=NCCc1ccccc1	0	0	0	-65	0	0
Cc1ncoc1C(=O)N1CCCC(C(=O)c2cccc(OC(C)C)c2)C1 (configuration not stated)	0	0	0	0	25µM	0
C=CCOc1cccc(CNc2cccc(C(=O)O)c2)c1	0	0	0	0	-	?
COC/C=C/C1=CC2=CC(=O)C(C)(OC(=O)c3ccc(Cl)nc3)C(=O)C2=CO1 (configuration not stated)	0	-	0	0	0	0
O=C(O)CCn1c(=S)n(CCC(=O)O)c2ccccc21	0	0	0	0	-	0
Fc1ccccc1N=C1NN=C(c2ccccc2)CS1	?	0	0	0	?	0
Cc1ccc(COc2ccsc2-c2n[nH]c(=S)n2C)cc1	0	0	0	0	20µM	?
Nc1c(S(=O)(=O)O)cc(Nc2ccc(Cl)cc2)c2c1C(=O)c1ccccc1C2=O	15.8µM	-	-	0	-	-
Cc1ccccc1OCCNC(=S)Nc1ccccc1	0	0	0	-	0	0
BrC/C=C/CBr	-	-	0	-	25µM	-
SMILES	Sfp inh	NPSR antagonist	GoLoco inh red	Coupling enz	ALDH1A1 inh	JMJD2E inh
CN(C)c1ccc(/C=N/N2CCN(c3ccccn3)CC2)cc1	0	0	0	0	-	0
CCn1c(=S)[nH]c2scc(-c3cccs3)c2c1=O	0	10µM	0	0	14µM	0
Cc1ccc2c(c1)N(CCC(=O)NCc1cccnc1)C(=O)CO2	0	0	0	0	0	0
CNC(=S)N1CCC(Cc2ccccc2)CC1	0	-	-	0	-	-
CC1=C2[C@H](/C=C(\C)C(=O)O)CC[C@@H](C)[C@H]2CC1	-	-	0	-	17.8µM	-
CC1(C)CC(=O)C(N=Nc2cc(C(F)(F)F)ccc2Cl)=C(O)C1	0	0	0	0	1.4µM	0
O=C1OC(/C=C/c2ccccc2)=NC/1=C/C=C/c1ccccc1	0	0	0	0	?	0
COc1ccc(CNC(=O)Nc2cccc(Cl)c2)cc1	0	-	-	-	-	-
CCOc1ccc(S(=O)(=O)N2CCCCCC2)cc1	0	?	0	0	0	0
O=C1c2cccc3c([N+](=O)[O-])ccc(c23)C(=O)N1O	0	-	-	0	-	-
O=C(NC(=S)Nc1ccc2[nH]c(=O)[nH]c2c1)c1ccccc1Cl	0	-	-	-	-	-
